Assay results from the supplement of paper PMC11417369.
± gives the standard deviation of the averaged measurements. The full ranking holds about 25,000 sequences; the median of “ln(normalized median fluorescence intensity)” is about 7.9, and the highest 2% start at about 11. The sample as a whole holds a higher share of the highest values than the screen did.

Each sequence was assayed on PfAP2-I AP2 domain 3 (GST-tagged) (assay: gcPBM binding intensity (ln(normalized median fluorescence intensity)); higher = stronger DNA binding).
Method in brief: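 Using an Agilent 4 × 180k array, primer-extended double-stranded 36-bp intergenic genomic probes and negative controls were exposed for 1 h to GST-fused P. falciparum DNA-binding domains expressed in E. coli. Binding was carried out in 1× PBS with 1% milk, 0.2 mg/ml BSA, 0.5% salmon testes DNA and 0.03% Triton X-100, and protein was detected with Alexa488 anti-GST antibody and a 488 nm scan. Binding intensity is the highest Masliner-normalised natural-log median intensity across replicate spots of either probe orientation.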

| Sequence | gcPBM binding intensity (ln) |
| --- | --- |
| ATATTACACATATATGCACACATTGTAGTTATTTAT [CACACA_site8843] | 9.34 ± 0.26 |
| TATTTATATGTATATACATGCACATATATATGAAAC [TGCATGCA_site1005] | 8.35 ± 0.57 |
| TGTTTTATTTTATTAGTGCATTTTTATTTATAATAG [GTGCAC_site9453] | 9.77 ± 0.2 |
| ATATATTTAAACTACACACGCATATCTTAGAAATAA [CACACA_site1272] | 7.77 ± 0.54 |
| TAATTAAATATTTCAGTGCATTATTTTATGATCCAT [GTGCAC_site9456] | 11.2 ± 0.76 |
| TTTTTATTTTTTGTCTGTACATATATAAATTTATTA [XGTACX_site1525] | 7.88 ± 0.47 |
| AATTAATGGTTAAAGGTGCACAATACATATATTACA [GTGCAC_site9943] | 11.32 ± 0.035 |
| AGGAAAATTATGAATGGTACAGAATATATTAGGAGA [XGTACX_site6282] | 8.05 ± 0.74 |
| ATATATAAATATATTTGTACATATAATATGTATTAT [XGTACX_site8820] | 7.75 ± 0.47 |
| TATATATATATGTGCACACATATATAATATGTATAA [CACACA_site715] | 10.1 ± 0.42 |
| TATATGAAGTACACAATACACACTAATTATATATAA [CACACA_site2608] | 8.155 ± 0.035 |
| AGGAAAATTTTATTTGCACACATTATTACGTCTAAA [CACACA_site2337] | 9.9 ± 0.4 |
| ACTATATATATAAGTGCATGTTCATTATACCTAAAG [TGCATGCA_site696] | 8.93 ± 0.57 |
| TTTGTTATATTTAATACACACATATTATAAACACAT [CACACA_site7703] | 8.07 ± 0.34 |
| TTTTGTAAAAAGAAAAATTAGAATATATCGTATATA [XGTACX_negctrl_site617] | 7.19 ± 0.45 |
| TATTTCTGATTATTTTGTACACATTATATATAATGC [XGTACX_site6990] | 8.04 ± 0.29 |
| TGATTATAAAAGTAGGTGCTACAAAAATTACACATT [GTGCAC_site9530] | 8.7 ± 0.45 |
| TTATGTTCATTATATGCACACATATATATAAATGTA [CACACA_site8947] | 9.11 ± 0.071 |
| AAAATTTCTTTTTTTTGTACATATATAATAATATAT [XGTACX_site7107] | 7.82 ± 0.39 |
| TTTGTATTAAAAAAAAAAAAAAAAAAAATGAATAAA [TGCATGCA_negctrl_site292] | 7.34 ± 0.41 |
| TTATTTTTTTTTAGAGCACACATTTTTAATAAGGTA [CACACA_site2133] | 9.54 ± 0.2 |
| AATATGTAAATATGGGTGCTTTAAAATATATTCATT [GTGCAC_site9583] | 11.1 ± 0.66 |
| GAAAAAATTTTATGGTGTACTTTATTTATTTATATA [XGTACX_site6323] | 8.06 ± 0.28 |
| TAGCTTATTAATATCATACACACATAGATATATTTA [CACACA_site3105] | 7.5 ± 0.54 |
| TTTTATTGTTTTTTTTTTTTTTCTTTTTTTTTTTTT [CACACA_negctrl_site1094] | 7.91 ± 0.46 |
| TTTGAATACTGAATGGTGCAAATTGTTCTCCCCATG | 10.9 ± 0.61 |
